HTR5A ag ctr: HTR5A agonism, opioid heterodimer counter-screen | HTR5A agonist assay, luminescence, cell-based | activation, % at 9.3 µM | P47898 | 340,000 compounds, 0.61% hits | AID 504692; in the data active = activation mostly above about 9.5%, no sharp cut-off; inactive = mostly below about 7.6%
Target sequence (P47898 whole entry, looked up): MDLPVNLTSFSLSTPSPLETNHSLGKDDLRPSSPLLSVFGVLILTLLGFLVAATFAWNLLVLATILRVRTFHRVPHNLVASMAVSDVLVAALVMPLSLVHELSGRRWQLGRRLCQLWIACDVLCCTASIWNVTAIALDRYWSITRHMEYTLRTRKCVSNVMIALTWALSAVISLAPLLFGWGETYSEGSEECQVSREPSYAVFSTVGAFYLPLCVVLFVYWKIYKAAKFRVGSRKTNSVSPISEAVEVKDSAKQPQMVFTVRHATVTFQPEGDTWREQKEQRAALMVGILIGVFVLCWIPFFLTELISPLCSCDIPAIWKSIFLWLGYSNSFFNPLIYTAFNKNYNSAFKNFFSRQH
MOR-DOR ag: agonists of human mu-delta opioid receptor heterodimerization. P35372+P41143. cells, OPRM1-OPRD1 heterodimerization, luminescence. activation, % at 9.3 µM. 340,000 compounds, 0.3% hits; in the data active = activation above about 18%
OPRM1-OPRD1 inv: inverse agonist of human OPRM1-OPRD1 heterodimerization; cell-based MOR-DOR heterodimer luminescence, inverse agonism; inhibition, % at 9.3 µM; 340,000 compounds, 0.21% hits; in the data active = inhibition above about 22%, passing the limit was not always enough
HTR5A inv ctr: inverse agonist of human HTR5A in OPRM1-OPRD1 counter-screen | AID 504634 | 340,000 compounds, 0.083% hits | HTR5A cell line, luminescence, inverse agonism | P47898 | inhibition, % at 9.3 µM; in the data active = inhibition mostly above about 23%, no sharp cut-off; inactive = mostly below about 18%
A number is an active result; i = inactive. Shown are actives, neighbours in structure and some others; about 1.1% of the full set was active somewhere.

SMILES	HTR5A ag ctr	MOR-DOR ag	OPRM1-OPRD1 inv	HTR5A inv ctr
COc1ccc2c(Cl)c(-c3nnc(SCC(N)=O)n3C)sc2c1	i	i	i	i
CCCC(C)NC(=O)CN1C(=O)c2cccc3cccc1c23 (configuration not stated)	i	i	i	i
O=C(c1cc(C2CC2)nn1-c1ccccc1)N1CCN(c2ccccn2)CC1	i	i	i	i
CCCN(CCC)Cc1c(C(=O)N/N=C/c2ccc(C)o2)nnn1-c1nonc1N	i	i	i	i
O=C(NNC(=O)c1cccc2ccccc12)c1ccccc1O	i	i	i	i
Cc1cccc(C)c1OCc1cc(C(=O)N(Cc2c(C)nn(C)c2C)C2CC2)no1	11	i	i	i
CC(=O)Nc1sc2c(c1C(c1ccccn1)N1CCCC1)CCCC2 (configuration not stated)	i	i	i	i
COc1cc(/C=C/C(=O)OCC(=O)c2ccc(S(=O)(=O)N3CCCCC3)cc2)cc(OC)c1OC	i	i	i	i
COc1ccccc1OCC(=O)Nc1cccc(-c2nnc(-c3ccco3)o2)c1	i	i	i	i
CC(C)c1ccc(NC(=O)C2CCN(S(=O)(=O)c3ccc4c(c3)C(C)(C)C(=O)N4C)CC2)cc1	i	i	i	i
COc1cccc(CN2CC(C(=O)NC3CCC(O)CC3)CCC2=O)c1 (configuration not stated)	i	i	i	i
CCOc1cc(C)c(S(=O)(=O)Nc2ccc(Cl)cn2)cc1C	14	i	i	i
COc1ccc(S(=O)(=O)N(C)C[C@H]2Oc3ccc(NC(=O)C4CC4)cc3C(=O)N([C@H](C)CO)C[C@@H]2C)cc1	i	i	i	i
CC(C)N(C(=O)[C@H]1C[C@H](CC(=O)NCC23CC4CC(CC(C4)C2)C3)C(=O)N2CCc3c([nH]c4ccc(Cl)cc34)[C@]12C)C(C)C	4.2	i	i	i
CCOC(=O)c1ccc(-n2cccc2/C=C2\NC(=O)NC2=O)cc1	i	i	i	i
CCOc1ccc(S(=O)(=O)N2CCCC(C(=O)Nc3cc(C)cc(C)c3)C2)cc1 (configuration not stated)	i	i	i	i
COc1ccccc1C1CCN(C(=O)c2cnn(-c3ccccc3)c2C)CC1	12	i	i	i
O=C(Nc1ccc(-n2cnnn2)cc1)c1cccc(S(=O)(=O)N2CCCC2)c1	i	i	i	i
CCOC(=O)c1ccc(Nc2nc(C)nc3c2nnn3Cc2ccccc2)cc1	8.5	i	i	i
CC(OC(=O)CNS(=O)(=O)c1ccc(C#N)cc1)C(=O)Nc1ccc(Cl)cn1 (configuration not stated)	11	i	i	i
Cc1ccc2c(C)c(C(=O)Nc3cccnc3)oc2c1C	i	i	i	i
CC(=O)N(Cc1c(C)nn(-c2ccccc2)c1Cl)c1ccc(Cl)cc1	i	i	i	i
CCOc1ccc(NC(=O)NCCN2CCN(c3cccc(C)c3C)CC2)cc1	11	i	i	i
CN(C)S(=O)(=O)c1ccc(C(=O)OCC(=O)N2CC3(C)CC2CC(C)(C)C3)cc1 (configuration not stated)	13	i	i	i
O=c1ccc(-c2ccc(S(=O)(=O)NCC3CCN(Cc4ccccc4F)CC3)s2)n[nH]1	i	i	i	i
SMILES	HTR5A ag ctr	MOR-DOR ag	OPRM1-OPRD1 inv	HTR5A inv ctr
CC(C)(C)c1ccc(OCC(=O)NCCN2CCOCC2)cc1	i	i	i	i
Cc1ccc2c(c1)N(CC(=O)NC1CCC(C)CC1)C(=O)c1cccnc1O2 (configuration not stated)	i	i	i	i
CCc1nnc(SCC(=O)NC2CCCC2)nc1CC	9.8	i	i	i
Cc1cccc(C)c1OCc1cc(C(=O)NCC2CCCCC2)no1	i	i	i	i
CC(=O)N(C(C)=O)N1C(=O)c2cccc3c(N4CCOCC4)ccc(c23)C1=O	11	i	i	i
CCCC1(C(=O)O)NC(c2cccc(OC)c2O)C2C(=O)N(c3ccccc3)C(=O)C21 (configuration not stated)	i	i	i	i
COc1cccc(NC(=O)c2cc(-c3ccccn3)nc3ccccc23)c1	i	i	i	i
Cc1ccccc1-n1c(SCc2cccc(F)c2)nc2[nH]ncc2c1=O	14	i	i	i
CN(C)CCNc1ccc2ncn3c4ccc(O)cc4c(=O)c1c23	i	i	i	i
COc1cccc(CN2C(=NC(=O)CCC3CCCC3)SC3CS(=O)(=O)CC32)c1 (configuration not stated)	i	i	i	i
C[C@H](CO)N1C[C@H](C)[C@H](CN(C)Cc2ccc(-c3ccccc3)cc2)Oc2ccc(NS(=O)(=O)c3ccccc3)cc2CC1=O	13.8	i	i	i
COc1ccc(/C(C)=N/NS(=O)(=O)c2cc(C)ccc2C)c(OC)c1	13	i	i	i
Cc1ccc(S(=O)(=O)N2CCN(C(=O)c3ccco3)CC2)c(C)c1	10	i	i	i
O=C1Nc2ccccc2S/C1=C/Nc1cccc(Cl)c1	14	23	i	i
Cc1cc(C)cc(NC(=O)C(=O)NCCc2c[nH]c3ccccc23)c1	14	i	i	i
O=C(CCl)N(c1ccccc1)C1CCCCC1	42.1	32.6	i	i
CC1CC(C)CN(C(=O)CSc2nc(Cc3cccs3)nc3ccccc23)C1 (configuration not stated)	12	i	i	i
CSCCC(NC=O)C(=O)NC(C)C(=O)O (configuration not stated)	i	i	i	i
CSc1cccc(NC(=S)N(Cc2ccccc2)Cc2cccnc2)c1	i	i	i	i
CC(C)CC(=O)Nc1cc2nn(-c3ccccc3)nc2cc1Cl	9.1	i	i	i
Cc1cccc(NC(=O)C(=O)NCCc2c[nH]c3ccccc23)c1C	14	i	i	i
Cc1cccc(-n2ccnc2SCC(=O)c2c(N)n(C3CC3)c(=O)[nH]c2=O)c1C	i	i	i	i
Cc1cc(C)c2nc(Nc3nc(-c4ccccc4)cc(=O)[nH]3)nc(C)c2c1	i	i	i	i
O=C(c1ccc(-c2cccc(C(F)(F)F)c2)o1)N1CCCC(C(F)(F)F)C1 (configuration not stated)	11	i	i	i
COc1cc2c(cc1OC)C(c1ccc(OC)c(OC)c1OC)CC(=O)N2 (configuration not stated)	10	i	i	i
SMILES	HTR5A ag ctr	MOR-DOR ag	OPRM1-OPRD1 inv	HTR5A inv ctr
O=C(N/N=C/c1cccc2ccccc12)c1ccc(CN2CCOCC2)cc1	12	i	i	i
Cc1cccc(NC(=O)CN2CCOCC2)c1C	9.8	i	i	i
c1ccc(CNc2nc(-c3ccccc3)nc3ccccc23)cc1	i	i	i	i
Cc1cc(NC(=O)C(Cl)Cl)cc2c1OCO2	i	i	i	i
COc1nc(OC)nc(N2CCC(NC(=O)C(Cc3ccc(C(C)C)cc3)NC(C)=O)CC2)n1 (configuration not stated)	10.5	i	i	i
Cc1ccc(S(=O)(=O)N2CCCOC2CNC(=O)C(=O)NC2CCCC2)cc1 (configuration not stated)	i	i	i	i
CC(=O)OCCNc1cc(Sc2nc3ccccc3[nH]2)c2nonc2c1[N+](=O)[O-]	i	i	35	i
Cc1nn(-c2ccccc2)c(C)c1NC(=O)COC(=O)Cc1ccccc1F	12	i	i	i
CC(Sc1nnc(-c2ccncc2)n1-c1ccc(F)cc1)C(=O)NC1CC1 (configuration not stated)	i	i	i	i
O=C1Nc2ccccc2C1=Nc1cccc(Cl)c1	i	i	53	i

Assay outcomes as filed in PubChem BioAssay.
